Screening data (PubChem BioAssay)
Compounds with a hit are over-represented: about 15% of the library has one in this group of screens.
ALOX12 inh = blocks human arachidonate 12S-lipoxygenase; hit rate 1.1% among 580,000; P18054; purified 12hLO, xylenol orange hydroperoxide absorbance; Potency, µM (titrated, usually from 108 µM), usual class: inhibitors
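Purified human 12hLO at 150 nM in 25 mM Hepes, 0.01% Triton X-100, pH 7.0, preincubated 15 min at room temperature with compound. Reaction started with 40 uM arachidonic acid, 30 min at room temperature. Hydroperoxide measured by Fe-xylenol orange, 573/405 nm absorbance ratio.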
DT40 TDP1 no CPT = qHTS for Inhibitors of human tyrosyl-DNA phosphodiesterase 1 (TDP1): qHTS in cells in absence of CPT; DT40 Tdp1-/- hTDP1 cells, no CPT, ATP luminescence, 48 h; Potency, µM (highest dose often 46.2 µM), most hits filed as inhibitors; hit rate 15% among 420,000; AID 686978, 2013; further: nearly all actives have a fitted effect of over 55% in size
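No-CPT arm: Tdp1-/-;hTDP1 DT40 cells (400/well) plus compounds, incubated ≥48 hr at 37 °C. Readout CellTiter-Glo luminescence.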
VP16 counter = inhibits Gal4-VP16 luciferase reporter, ROR gamma counter-screen; Drosophila S2 Gal4-VP16 UAS-luciferase, luminescence, 20 h; hit rate 3.5% among 310,000; Potency, µM (doses to about 53.6 µM), actives largely listed as inhibitors;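 further: Gal4-VP16 expression switched on by copper sulfate through the metallothionein promoter; nearly all actives have a fitted effect of over 50% in size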
TDP1 cell CPT = DT40-hTDP1 cell growth loss with CPT. chicken DT40 Tdp1-/-;hTDP1 cells + 20 nM CPT, ATP luminescence, 48 h. Potency, µM (top dose mostly 46.2 µM), actives largely listed as inhibitors. hit rate 12% among 420,000. AID 686979; further: nearly all actives have a fitted effect of over 55% in size
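Cell growth measured by CellTiter-Glo luminescence after a minimum 48 h, 37 C compound exposure with 20 nM CPT in Tdp1-knockout DT40 cells stably expressing hTDP1, seeded 400/well; qHTS titration format.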
RORgamma inh = inhibitors of mouse ROR gamma transcriptional activity. P51450. Drosophila S2 Gal4-RORgamma UAS-luciferase reporter, 20 h. Potency, µM (doses to about 53.6 µM), most hits filed as inhibitors. hit rate 5.4% among 310,000. AID 2551; further: nearly all actives have a fitted effect of over 60% in size
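A Gal4/UAS one-hybrid system in insect cells: metallothionein-promoter Gal4–ROR gamma fusion plus Photinus luciferase reporter. Copper sulfate 700 uM final, 20 hr ambient incubation, luminescent detection after 10 min with reagent.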
ELG1 repair inh = ELG1-dependent DNA repair inhibition; HEK293T ELG1-luciferase reporter, luminescence, 16 h; DNA damage induced by 5-fluorouridine; Potency, µM (series often up to 46.1 µM), hits mostly inhibitors; hit rate 2.3% among 330,000; further: nearly all actives have a fitted effect of over 55% in size
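Overnight (16 hr) co-exposure of 2,000 cells/well to 5-fluorouridine and compound at 37 °C preceded detection. Luciferase was quantified via ONE-Glo luminescence; loss of signal denotes inhibition.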
A number is an active result; - = inactive; ? = inconclusive; . = not tested or not shown; [ ] = remark or other dose. The call rests on the fitted dose curve; in most records, active means well fitted curve in the direction sought with a large enough effect; inconclusive means small, poorly fitted or top-dose-only effect, or another doubt; inactive means no such curve, though single readings can be large; an effect the other way counts as inactive or inconclusive.

SMILES	ALOX12 inh	DT40 TDP1 no CPT	VP16 counter	TDP1 cell CPT	RORgamma inh	ELG1 repair inh
O=C(Nc1ccccc1)c1cccnc1NCCc1ccccc1	-	16µM	-	?	-	-
COc1cc2c(cc1NC(=O)Cc1ccc(C)cc1)oc1ccccc12	-	?	-	?	?	?
O=C(O)/C(=C\c1ccc(Br)cc1)Sc1nc2ccccc2s1	8.9µM	.	.	.	.	.
CCCc1cc2c(=O)c(-c3ccccn3)coc2cc1OC	-	8.2µM	-	?	-	?
CCCc1c(C)c2ccc(OCC(=O)OCC)cc2oc1=O	-	.	.	.	.	.
CCCNC(=O)c1cc(C2CCCCN2C(=O)c2cccs2)on1 (stereo not drawn)	-	-	.	?	.	.
CCOC(=O)CCNC(=O)N1CCCC(c2nc(-c3cnccn3)no2)CCNC(=O)CC1 (stereo not drawn)	-	.	.	.	.	.
COc1ccc(C2CC(c3cccc(C(F)(F)F)c3)=NN2c2ccc(S(N)(=O)=O)cc2)cc1 (stereo not drawn)	-	26µM	.	?	.	-
Cc1cccc(-c2nc3ccccc3c(C)c2C#N)c1	-	.	.	.	.	.
CCOc1ccc(CCN2C(=S)N([C@@H](Cc3ccc(O)cc3)CN3CCC[C@@H]3CN3C(=S)NC[C@@H]3CC(C)C)C[C@@H]2Cc2ccccc2)cc1	?	5.17µM	.	4.61µM	.	.
O=C(CCc1ccccc1)NNC(=O)c1cc(Cl)ccc1O	?	23µM	-	?	?	?
COc1cc(OC)cc(-c2c(-c3cccs3)c3cc(-c4ccc5cc[nH]c5c4)ccc3n2C)c1	-	13µM	.	?	.	-
Cc1ccccc1CN1CC[C@@H]2CN(S(C)(=O)=O)[C@@H]2C1	-	.	.	.	.	.
Cc1c(OCc2ccccc2)c(=O)ccn1Cc1ccc(Cl)cc1	-	16µM	-	?	-	?
CC(C)NC(=S)NC(=O)/C=C/c1cccc2ccccc12	-	-	4.5µM	-	1.4µM	-
CCn1nccc1C(=O)NCCC1CCN(C(=O)Nc2ccc(C)cc2)CC1	-	.	.	.	.	.
O=c1[nH]c2sc3c(c2c(=O)n1Cc1ccccc1)CCC3	-	-	-	-	-[10 µM]	-
Cn1cnnc1SCC(=O)N1CCc2ccccc2C1	-	-	.	-	.	.
Cc1ccc(N=Nc2c(C)[nH]n(C(N)=S)c2=O)cc1C	-	1.6µM	1.1µM	1.8µM	0.22µM	?
S=c1[nH]nc(COc2ccccc2)n1/N=C/c1cccc(Cl)c1Cl	?	?	?	?	?	-
O=S(=O)(c1ccc2nc(-c3ccccc3)[nH]c2c1)N1CCN(c2cccc(Cl)c2)CC1	-	?	-	-	-	?
CC1CCN(C(=O)C[C@@H]2O[C@H](CNC(=O)C3CC3)[C@@H](O)[C@H]2O)CC1	-	.	.	.	.	.
Cc1nc(C)c(-c2ccc(SCC(=O)Nc3ccc(F)c(F)c3)nn2)s1	-	9.2µM	.	13µM	.	.
CCOC(=O)[C@@H]1[C@H]2COc3cc(OC)ccc3[C@H]2N2C(=O)N(c3ccc(C(F)(F)F)cc3)C(=O)[C@]12C	-	21µM	.	15µM	.	23µM
COc1ccc(-c2csc(NC(=O)CN3CCN(c4cccc(C(F)(F)F)c4)CC3)n2)cc1	-	.	.	.	.	.
SMILES	ALOX12 inh	DT40 TDP1 no CPT	VP16 counter	TDP1 cell CPT	RORgamma inh	ELG1 repair inh
CCOC(=O)C(NCc1ccccn1)(NC(=O)c1cccnc1)C(F)(F)F (stereo not drawn)	-	-	-	-	16µM	-
CCC(C(=O)NCc1ccc(C)cc1)N1C(=O)CCn2nc(C)cc21 (stereo not drawn)	-	.	.	.	.	.
N#Cc1ccc(OCC(=O)NNC(=O)C2CC(=O)Nc3cc(F)ccc32)cc1 (stereo not drawn)	-	.	.	.	.	.
COc1cc(CN2CCC3(CCC(CNC(=O)c4ccccc4)O3)CC2)cc(OC)c1 (stereo not drawn)	-	?	.	10µM	.	.
Cc1ccc(CN(C)C(=O)Cn2nnn(-c3cccs3)c2=O)cc1	-	.	.	.	.	.
CCCCCCCCCCCCCCC(C(=O)O)C(O)(CC(=O)OC)C(=O)O (stereo not drawn)	.	8.2µM	?	10µM	-	.
CC(=O)Nc1ccc(S(=O)(=O)NC[C@@H]2C=C(C)[C@H](CC(=O)O)C[C@H]2C(C)C)cc1	-	.	.	.	.	.
CC1CN(C(=S)NC(=O)c2ccc([N+](=O)[O-])cc2)CC(C)O1 (stereo not drawn)	-	-	1.3µM	-	0.45µM	?
Cc1cc(C)cc(NC(=S)NCCO)c1	14µM	.	.	.	.	.
